Screening results from PubChem BioAssay.
A selection: hits, their analogues and other compounds. The true share with any hit is near 12%.
HCV inh: qHTS Assay for Inhibitors of Hepatitis C Virus (HCV). Huh7.5.1 HCVcc-Cre infection, luciferase reporter, 44 h. Potency, µM (titrated, usually from 41.8 µM), without a hit: at the top dose activity change, negative = inhibition, hits mostly inhibitors. hit rate 3.4% among 340,000. AID 651820, 2012; also: % is scaled to controls: 0 for no effect and ±100 for the full control effect
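Cells (1,000/well) were plated 4 h before compound, then infected with HCVcc-Cre virus (~0.5 moi). After 44 h further culture, infection was read as luciferase luminescence following a 15 min substrate incubation at room temperature.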
SARS PLP yeast: qHTS of Yeast-based Assay for SARS-CoV PLP; S. cerevisiae expressing SARS-CoV PLpro, growth rescue; Potency, µM (doses to about 32.9 µM), inactives show at the top dose activity, positive = growth rescue, usual class: activators; hit rate 0.19% among 330,000; calls by dose curve; also: 0% is about no effect; nearly all actives have a fitted effect of over 55% in size
NS1 function inh: qHTS Assay for Inhibitors of Influenza NS1 Protein Function; Potency, µM (top dose mostly 46.1 µM), inactives show at the top dose activity, positive = more growth; hit rate 0.4% among 270,000; AID 2326, 2010; calls by dose curve; also: actives are rising curves; nearly all actives have a fitted effect of over 50% in size
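OD600 was taken as the measure of yeast growth restored by compound in an NS1-expressing S. cerevisiae strain. Cells had been washed out of glucose medium and diluted 1:100 into galactose -URA medium, pH 6.0.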
Pf growth 96h: Primary qHTS for delayed death inhibitors of the malarial parasite plastid, 96 hour incubation. hit rate 6.9% among 320,000. Potency, µM (doses to about 28.7 µM), without a hit: at the highest dose activity change, negative = inhibition, usual class: inhibitors. AID 504834, 2011. P. falciparum luciferase reporter growth, 96 h; also: % is scaled to controls: 0 for no effect and ±100 for the full control effect
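P. falciparum expressing integrated firefly luciferase, in erythrocytes at 2% hematocrit, 0.05% parasitemia, incubated with compounds 96 h at 37 C, 5% CO2. Growth inhibition read as loss of luminescence; two-generation exposure targets delayed-death apicoplast inhibitors.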
AMA1-RON2 inh: qHTS for Inhibitors of AMA1-RON; Towards Development of Antimalarial Drug Lead: Primary Screen; hit rate 0.2% among 360,000; Potency, µM (series often up to 58.2 µM), for inactives: at the highest dose activity change, negative = inhibition, usual class: inhibitors; AlphaScreen AMA1-biotinylated RON2 peptide binding;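 also: 0% = vehicle wells and -100% = peptide control; nearly all actives have a fitted effect of over 45% in size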
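AMA1 (3D7) with his tag at 25 nM final met compounds first, then biotinylated RON2 peptide at 25 nM; detection used donor plus acceptor beads, 10 µg/mL apiece, read by AlphaScreen after 30 min at room temperature.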
Pf growth 48h: Primary qHTS for delayed death inhibitors of the malarial parasite plastid, 48 hour incubation; P. falciparum luciferase growth in erythrocytes, 48 h; Potency, µM (doses to about 28.7 µM), inactives show at the highest dose activity change, negative = inhibition, usual class: inhibitors; hit rate 5.9% among 310,000; AID 504832, 2011; also: % is scaled to controls: 0 for no effect and ±100 for the full control effect
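In quantitative HTS format, infected erythrocytes bearing luciferase-reporter parasites were treated for a single generation at 37 C. Luminescence after adding detection reagent served as the growth measure.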
* = called active by the depositor; i = inactive; ? = inconclusive; . = no result shown; ! = not active in a repeat; [ ] = another dose, or the depositor's remark. Unless noted, calls follow the shape of the dose curve; as a rule, active = well fitted curve in the direction sought with a large enough effect; inconclusive = small, poorly fitted or top-dose-only effect, or another doubt; inactive = no such curve, though single readings can be large; an effect the other way counts as inactive or inconclusive. Potency is read from the fitted curve at half-maximal effect.

SMILES | HCV inh | SARS PLP yeast | NS1 function inh | Pf growth 96h | AMA1-RON2 inh | Pf growth 48h
CCC(=O)Nc1cccc(-c2cn3ccccc3n2)c1 | -24% | 7% | -6% | 12µM* | -3%[11.6 µM] | 146%
CC[N+](C)(CC)CCOC(=O)C1c2ccccc2Oc2ccccc21 | 7% | -2% | . | 10µM*! | -18% | 10µM*!
O=C(C[n+]1ccccc1)N/N=C/c1ccccc1[N+](=O)[O-] | 10% | -1% | 3% | 34% | 9% | 0%
Cc1cc(N2CCOCC2)ccc1/C=C1\NC(=O)N(CC(=O)Nc2ccc(F)cc2)C1=O | 3% | 0% | 0% | 2.9µM* | -2% | 58%
COc1ccc(NC(=O)COC(=O)CN2C(=O)c3ccccc3C2=O)cc1 | 6% | 1% | . | 8% | -4% | 1%
O=[N+]([O-])c1ccc(Cl)c(CNc2ncnc3c2ncn3[C@@H]2CCCCO2)c1 | . | . | -6% | . | . | .
Nc1ccc(S(=O)(=O)Nc2nc3ccccc3o2)cc1 | 9% | 0% | -3% | 7% | -3% | 0%
CCOc1ccc2[nH]c3c(N4CCN(c5ccccn5)CC4)ncnc3c2c1 | 1µM* | -6% | -115% | -5% | -3% | ?
COc1ccc(C(=O)N2CCC(n3c(C)nc4cc(F)ccc43)CC2)cc1 | -19% | 0% | . | -25% | -10% | -15%
CCCCCN(C(=O)CCC(=O)OCC(=O)c1ccc(C(C)CC)cc1)c1c(N)n(CCCC)c(=O)[nH]c1=O (configuration not stated) | ? | 2% | . | ? | -5% | 10µM*
CCC1=C2CC[C@H]3C(=O)N(c4ccccc4)C(=O)[C@H]3[C@H]2[C@@]2(C)C(=NCC(=O)OC)OC(=O)N2C1=O | 11% | -1% | 2% | 0% | 4% | 35%
CCC(=NCc1ccc(F)cc1)c1c(O)n(C)c(=O)n(C)c1=O | 10µM* | 3% | -17% | 68% | -7% | 0%
C[C@H](NC(=O)[C@@H]1CSC2c3ccccc3C(=O)N21)C(=O)NC1CCCC1 (some centres not stated) | 16% | -3% | 1% | -13% | -7% | -17%
Cc1ccc(-c2nc(CS(=O)(=O)CC(=O)N3CCc4ccccc4C3)c(C)o2)cc1 | ? | -9% | -82% | 13µM* | -4% | -18%
CC(C)NC[C@H]1CCc2cc(CO)c([N+](=O)[O-])cc2N1 | . | . | . | -12%[12.8 µM] | . | -10%[12.8 µM]
CCOC(=O)N1CCC(N2Cc3cccc(C(=O)NCc4ccccc4OC)c3C2=O)CC1 | -11% | 19% | -36% | 1% | 0% | 13µM*
N/C(=N\OS(=O)(=O)c1ccccc1)c1ccncc1 | -4% | 1% | -3% | 8.3µM* | 0% | ?
O=[N+]([O-])c1ccc(Sc2ccccc2Cl)nc1 | -1% | 13% | -4% | . | ? | -9%
CC12CC3(C)CC(C)(C1)CC(C(=O)NC(=S)N1CCCC1)(C2)C3 | 9% | 3% | . | ? | 43% | 6.6µM*
O=C(c1cc2n(n1)C(C(F)(F)F)CC(c1ccco1)N2)N1CCc2ccccc2C1 (configuration not stated) | -14% | -14% | 5%[9.22 µM] | . | -7% | ?
S=C(NCCSCc1ccc(Cl)cc1Cl)Nc1ccccc1 | ? | -22% | -131% | ? | 51% | ?
CC1CCN(C2=C(NS(=O)(=O)c3ccccc3)C(=O)c3ccccc3C2=O)CC1 | -23% | -8% | 8% | ? | ? | ?
COCCOC(=O)C1=C(C)NC(C)=C(C(=O)OC/C=C/c2ccccc2)C1c1cccc([N+](=O)[O-])c1 (configuration not stated) | . | . | . | 8.5µM* | . | 11µM*
CCCOc1ccc(/C=N/NC(=S)Nc2ccccc2[N+](=O)[O-])c(O)c1 | ? | 10µM* | 21% | ? | 45% | 2.6µM*
O=C(Nc1ccccc1N1CCCC1)c1cc2ccccc2o1 | ? | -17% | -46% | 1% | ? | ?
SMILES | HCV inh | SARS PLP yeast | NS1 function inh | Pf growth 96h | AMA1-RON2 inh | Pf growth 48h
COc1ccc(O)c(CN2CCCC(N3CCN(c4ccc(F)cc4)CC3)C2)c1 (configuration not stated) | -19% | -8% | 26% | ? | -9% | 4.1µM*
O=C(Cc1cccc2ccccc12)Nc1c(F)cccc1F | 5% | 1% | 4% | 37% | 4% | 22%
COc1ccc(S(=O)(=O)N2CCOCC2)cc1NC(=O)CC(C)c1ccccc1 (configuration not stated) | 4% | 2% | . | . | 9% | .
Clc1ccc(CNCCCSc2ncccn2)cc1Cl | 9% | -9% | -1% | ? | 8% | 31%
O=C(/C=C/c1ccco1)OCC(=O)c1ccc(OC(F)F)cc1 | 13% | -1% | . | 94% | 6% | 23%
CN(CC(=O)NCCc1ccc(Cl)cc1)S(=O)(=O)c1ccc2c(c1)c(=O)n(C)c(=O)n2C | ? | -2% | 2% | 13µM* | -3% | .
CC1(C)Cc2cccc(OCC(=O)OCC(=O)Nc3cccc(S(N)(=O)=O)c3)c2O1 | 15% | 1% | 12% | -8% | -1% | -6%
CCOc1ccccc1CN1CCC(Oc2ccc(C(=O)NCc3ccccn3)cc2)CC1 | -26% | 3% | -16% | ? | 52% | 10µM*
CC1Cn2c(nnc2-c2cccc(Cl)c2)S1 (configuration not stated) | -11% | 7% | -16% | ? | -2% | 7%
CCCCn1c(CN2CCN(c3cccc(Cl)c3)CC2)nc2c1c(=O)[nH]c(=O)n2C | ? | 14% | -50% | 35% | -3% | ?
N#Cc1c(N)n(CCc2ccc(F)cc2)c2nc3ccccc3nc12 | -4% | -4% | 1% | 0.33µM* | 24% | .
Cc1ccc(-n2c(SCC(=O)c3c(N)n(C)c(=O)n(C)c3=O)nc3sc4c(c3c2=O)CCCC4)c(C)c1 | ? | 2% | ? | 0.83µM* | -6% | 1.2µM*
Cc1ccccc1NC1=C/C(=N\S(=O)(=O)c2ccc(C(=O)O)cc2)c2ccccc2C1=O | ? | -5% | -5% | ? | -27% | 2.6µM*
FC(F)Oc1ccc(-n2cc(-c3ccccc3)[n+]3c2CCCCC3)cc1 | -11% | -1% | 0% | ? | -1% | 1.2µM*
CCOc1ccc(C(C)NC(=S)NCc2ccc(F)cc2)cc1 (configuration not stated) | ? | ? | -91% | -19% | 3% | ?
CN1CCN(c2ccc(S(=O)(=O)N3CCCCC3)cc2NC(=O)COc2cccc(Cl)c2)CC1 | ? | 4% | . | ? | -18% | 10µM*
CCOc1cc(CNC2CCCC2)ccc1OCc1ccccc1Cl | 3.2µM* | -1% | -1% | -55%[5.75 µM] | -7% | ?
